Screen size: about 310,000 compounds; about 14,000 (4.5%) showed an effect of 50% or more. Effects have a minus sign here. This is one part of a sample in which strong results are shown more often than they occur.
These compounds were tested against human ether-à-go-go-related gene (hERG) potassium channel (human, UniProt Q12809) (assay: primary screen, population patch clamp on CHO cells stably expressing hERG; higher = less effect of the substance).
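Further: peak tail current of the secondary pulse compared with the same well before compound.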

Chain of human ether-à-go-go-related gene (hERG) potassium channel (Q12809 whole entry, looked up): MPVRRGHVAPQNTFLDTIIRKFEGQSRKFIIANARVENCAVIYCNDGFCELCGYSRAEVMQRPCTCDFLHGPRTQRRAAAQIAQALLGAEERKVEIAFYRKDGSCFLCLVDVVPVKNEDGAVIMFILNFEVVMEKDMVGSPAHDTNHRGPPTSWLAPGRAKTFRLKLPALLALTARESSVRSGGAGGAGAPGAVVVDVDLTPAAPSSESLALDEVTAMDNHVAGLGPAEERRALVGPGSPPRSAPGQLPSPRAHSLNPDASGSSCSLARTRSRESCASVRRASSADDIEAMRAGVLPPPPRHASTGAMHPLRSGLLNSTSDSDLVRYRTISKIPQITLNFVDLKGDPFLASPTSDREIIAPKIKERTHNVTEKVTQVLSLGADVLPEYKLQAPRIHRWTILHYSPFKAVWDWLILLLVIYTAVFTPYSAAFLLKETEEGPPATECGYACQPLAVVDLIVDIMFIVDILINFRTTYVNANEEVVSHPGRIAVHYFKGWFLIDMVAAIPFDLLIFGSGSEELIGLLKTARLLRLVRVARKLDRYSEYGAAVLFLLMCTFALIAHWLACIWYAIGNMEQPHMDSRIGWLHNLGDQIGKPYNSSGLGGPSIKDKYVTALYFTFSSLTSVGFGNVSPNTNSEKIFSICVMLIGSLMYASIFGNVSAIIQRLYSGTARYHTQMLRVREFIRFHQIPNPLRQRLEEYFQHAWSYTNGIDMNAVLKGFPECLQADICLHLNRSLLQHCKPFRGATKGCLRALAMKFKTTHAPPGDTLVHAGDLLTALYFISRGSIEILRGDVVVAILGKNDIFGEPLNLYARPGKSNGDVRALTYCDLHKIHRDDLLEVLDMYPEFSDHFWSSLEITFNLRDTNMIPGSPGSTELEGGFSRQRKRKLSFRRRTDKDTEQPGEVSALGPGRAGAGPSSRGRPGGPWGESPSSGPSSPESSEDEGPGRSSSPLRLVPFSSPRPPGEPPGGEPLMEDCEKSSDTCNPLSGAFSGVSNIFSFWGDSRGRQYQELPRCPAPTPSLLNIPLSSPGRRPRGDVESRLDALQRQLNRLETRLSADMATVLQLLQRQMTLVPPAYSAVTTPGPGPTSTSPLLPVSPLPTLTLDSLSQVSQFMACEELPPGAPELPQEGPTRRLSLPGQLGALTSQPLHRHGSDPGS

Compound | hERG current change (%, negative = inhibition) at 10uM [%]
O=C(OCC(=O)N1CCN(C(=O)c2ccco2)CC1)c1cc(-c2cccc(Br)c2)nc2ccccc12 | -19.6
Cc1ccc2[nH]c3c(=O)n(CC(=O)NCCCN4CCN(c5ccc(F)cc5)CC4)ncc3c2c1 | 14.8
Cc1cc(C)cc(N(CCC#N)C(=O)COC(=O)CN2C(=O)NC(C)(C)C2=O)c1 | 19.6
O=C(COc1ccc(Cl)cc1)N1CCN(C(=O)c2cccc(F)c2)CC1 | -58.5
COc1ccc(Cl)cc1NC(=O)C(C)Sc1nncn1C (stereo not shown) | 0.256
CC1=C/C(=N\OS(=O)(=O)c2ccccc2)C(C)=CC1=O | -9.37
CCOC(=O)c1c(NC(=O)Cc2ccccc2)sc2c1CCN(CC)C2.Cl | -65.3
COc1ccc(NC(=O)C2CCCN(S(=O)(=O)c3ccc4c(c3)CCCN4C(C)=O)C2)cc1 (stereo not shown) | 9.31
O=c1c2ccccc2ncn1-c1ccc([N+](=O)[O-])c(C(F)(F)F)c1 | -3.74
COCCNC(=O)CSc1nc2cc3c(cc2c(=O)n1Cc1ccco1)OCO3 | -27.4
Cc1ccc(C)c(NC(=S)N(CCc2ccncc2)C(C)C)c1 | -42.1
CN(C)S(=O)(=O)c1ccc(Cl)c(NC(=O)CN2CCN(Cc3ccc4c(c3)OCO4)CC2)c1 | -64.6
CN1CCc2c(n(CC(O)CN(CCO)CCO)c3ccccc23)C1=O.Cl (stereo not shown) | 6.94
O=C(CC1C(=O)NCCN1Cc1ccoc1)NCCc1ccc(Cl)cc1 (stereo not shown) | -53.7
O=C(c1cnn2ccccc12)N1CCN(C2CCCCC2)CC1 | -9.39
Cc1cc(C)cc(NC(=O)CSc2nc3nc(C)cc(C)n3n2)c1 | -50.2
CCN(CC(=O)Nc1c(F)cccc1F)C(=O)c1ccc(N2C(=O)c3ccccc3C2=O)cc1 | 1.38
O=C1C2C3C=CC(C3)C2C(=O)N1Nc1ccc([N+](=O)[O-])cc1[N+](=O)[O-] (stereo not shown) | 3.34
COc1ccccc1CNC(=O)C1CCCN(S(C)(=O)=O)C1 (stereo not shown) | 9.4
CN1CCN(c2ccccc2NC(=O)c2ccccc2F)CC1 | -70.8
N#Cc1cc(Cl)c(NCC2CCCO2)cc1C#N (stereo not shown) | 7.45
Cc1nc2c(C)cccc2c2c1COC2 | 7.98

Compound | hERG current change (%, negative = inhibition) at 10uM [%]
Cl.ON=C1c2cc(OCCN3CCCCC3)ccc2-c2ccc(OCCN3CCCCC3)cc21 | -58.1
CCOc1ccc(NC(=S)NCCCc2ccccc2)cc1 | -12.4
CN(CC(=O)Nc1ccc(Cl)c(C(F)(F)F)c1)C(=O)C1CCC1 | -14.8
CCn1nnnc1SCC(=O)Nc1cc(OC)cc(OC)c1 | 11.8
O=C(c1cccnc1)N1CCC(Oc2ccc(C(=O)N3CCCC(O)C3)cc2)CC1 (stereo not shown) | -0.912
C/C(=N\NC(=O)Nc1ccccc1)c1ccccc1 | 9.14
Cc1ccc(CN2CCN(Cc3cnn(-c4ccc(Cl)cc4)c3)CC2CCO)o1 (stereo not shown) | -69.8
O=C(NCC1CCCCC1)C1(CC2CC(c3ccc(Cl)cc3)=NO2)CCNCC1 (stereo not shown) | -71.6
CC(C)N(C(=O)Cn1cnc2cc([N+](=O)[O-])ccc2c1=O)C(C)C | 7.76
CCOc1cc(/C=N\NC(=O)CC(=O)NCCc2ccccc2)ccc1O | 1.94
O=C(O)C(=O)O.O=[N+]([O-])c1cccc(CN2CCN(Cc3ccco3)CC2)c1 | -4.34
CCc1ccc(N2CC(C(=O)OCC(=O)Nc3ccc(C#N)cc3)CC2=O)cc1 (stereo not shown) | -57.9
c1ccc(COc2ccccc2CNC2CCCC2)cc1 | -39.7
Cc1nnc(N2CCC(C(=O)N3CCCCCC3)CC2)c2nn(-c3ccc(Cl)cc3)c(C)c12 | -65.2
CCN(CC)C(=O)C(=O)N/N=C/c1ccc(F)cc1 | 18.7
Cc1cccc(-n2ncc3c2CCCC3NC(=O)C2CCOCC2)c1C (stereo not shown) | 6.59
CC(C)N1CCC(N2CCN(Cc3cc4c(cc3Cl)OCO4)CC2CCO)CC1 (stereo not shown) | -18.5
O=C(CCCCl)Nc1nc(-c2ccc3c(c2)OCCO3)cs1 | 9.6
COc1ccc(-c2nc(CN3CCC(C(=O)NCC4CCCO4)CC3)c(C)o2)cc1OC (stereo not shown) | -20.9
COc1ccc(N2CCC(CNC(=S)Nc3c(C)cccc3C)C2)cc1 (stereo not shown) | -4.72
COc1ccc(C(NC(=O)/C=C/c2ccco2)c2ccc(OC)cc2)cc1 | -13.3
CNCc1ccccc1Sc1ccc(OC)cc1.Cl | -30.4

Compound | hERG current change (%, negative = inhibition) at 10uM [%]
CCN(CC)CCCNC(=O)c1cc2c(-c3ccc(Cl)cc3)nn(C)c2s1 | -59.9
O=C(COc1ccc(Cl)cc1)N(Cc1cccs1)C1CCS(=O)(=O)C1 (stereo not shown) | -48.1
CSCCC(NS(=O)(=O)c1ccccc1F)C(=O)Nc1ccncc1 (stereo not shown) | -10.8
C=CCn1c(SCC(=O)Nc2ccc(N3CCOCC3)cc2)nnc1-c1ccco1 | 2.29
CCn1c(SCC(=O)NCCc2ccc(Cl)cc2)nnc1-c1cccs1 | -75.8
Nc1sc(-c2ccccc2)n[n+]1Cc1cccc2cccnc12.[Br-] | -66.7
Cc1cc2ccc3ccccc3c2cc1CN(C)C.Cl | -51.9
CN(CC(=O)Nc1cccc(F)c1)C(=O)c1ccncc1 | 4.28
COc1cccc(NC(=O)C2(S(=O)(=O)c3ccc(Cl)cc3)CC2)c1 | -15.9
CN1CCN(c2ncc3c(n2)CC(c2ccccc2F)CC3=O)CC1 (stereo not shown) | -4.43
Cc1c(NC(=O)C2CCN(S(=O)(=O)c3ccccc3)CC2)c(=O)n(-c2ccccc2)n1C | 4.47
Cc1n[nH]c(C)c1CCNC(=O)C1CCC(=O)N(CCc2cccc(F)c2)C1 (stereo not shown) | 9.63
COc1ccc(NC(=O)CN(C)C(=O)c2cccc3ccccc23)cc1 | 3.09
CCOC(=O)C1CCCN(CC(O)COc2ccccc2C(C)=O)C1.Cl (stereo not shown) | -46.2
CCOc1ccccc1CN1CCN(Cc2[nH]c3ccccc3c2C)CC1CCO (stereo not shown) | -62.3
CC(=O)c1cccc(OCC(=O)Nc2cccc(C(=O)Nc3c(C)n(C)n(-c4ccccc4)c3=O)c2)c1 | -7.78
CCN(CC)CCCNC(=O)c1sc2nc(-c3ccc(F)cc3)cn2c1C | -71.1
CC(CCN1CCN=C1Nc1ccccc1)c1ccccc1 (stereo not shown) | -33.8
COC(=O)c1ccc([C@H]2CC(=O)O2)cc1 | 1.35
COc1ccc(NC(=S)N2CCN(Cc3ccccc3)CC2)cc1 | 0.401
COc1ccc(NS(=O)(=O)c2ccc(NC(=O)C3CC3)cc2)cc1 | 18.6
CC(CNC(=O)CCc1nnc2ccc(N3CCC4(CC3)OCCO4)nn12)c1ccccc1 (stereo not shown) | -0.296

Compound | hERG current change (%, negative = inhibition) at 10uM [%]
Cl.NC1C=CC=C(C(=O)O)C1 (stereo not shown) | 3.23
COc1cc(C(=O)NCC2(N3CCCCC3)CCCCC2)ccc1OCC(=O)N1CCOCC1 | -3.67
CC(C)(C)c1cnnn1-c1ccc([N+](=O)[O-])cc1 | -8.46
O=C(CSc1nc2[nH]ncc2c(=O)[nH]1)Nc1cccc([N+](=O)[O-])c1 | -19.2
CC(C)c1ccc2c(c1)C(N1CCNCC1)Cc1ccc(F)cc1S2.O.O=C(O)/C=C\C(=O)O (stereo not shown) | 5.51
CCOC(=O)Cc1c(C)nc2c(-c3ccccc3OC)c(C)nn2c1C | -22.7
COc1ccc(CN2CCN(C3CCC3)CC2CCO)cc1C (stereo not shown) | 8.14
CCOC(=O)C1=C(COC(=O)CCOc2ccccc2C)NC(=O)NC1C (stereo not shown) | -28.4
CCC(=O)c1ccc(N2CCN(C(=O)c3ccccc3Br)CC2)c(F)c1 | -26.8
O=C(CSc1nc(Nc2ccccc2)nc(N2CCOCC2)n1)Nc1ccc([N+](=O)[O-])cc1 | 9.65
COc1c(C)cc(C(=O)C2CCCN(Cc3cnc(N4CCOCC4)s3)C2)cc1C (stereo not shown) | -8.64
Cc1ccc(N2CC(C(=O)Nc3cccnc3)CC2=O)cc1 (stereo not shown) | -9.42
COc1ccc(CCn2c(SCC(=O)Nc3cc(C)on3)nc3ccccc3c2=O)cc1OC | 0.454
O=[N+]([O-])c1ccc(Oc2ccc(/C=N/O)cc2)nc1 | 0.3
Cl.O=[N+]([O-])c1ccc(CN2CCN(c3ccc4ccccc4n3)CC2)cc1 | -12.1
CCn1c(NN=O)nc2ccccc21 | 15.6
CN1CCN(c2ccc(Cl)cc2NC(=O)c2ccc(=O)n(C)n2)CC1 | -58.3
CCC(C)(C)NC(=O)C(c1ccc(OC)cc1)N(C(=O)CCC(=O)Nc1cc(C)on1)c1ccc(OC)cc1OC (stereo not shown) | -7.89
Cc1cc(C)n(C(=O)CCC2COc3ccccc3O2)n1 (stereo not shown) | -76.6
O=C(NN=C(c1ccccc1)c1ccccc1)C(CCl)C1CCCCC1 (stereo not shown) | -2.74
CC1=CCC(C(=O)O)C(C(=O)Nc2ccc(-c3nc4ccc(C)cc4s3)cc2)C1 (stereo not shown) | 7.8
Cl.OC(CNC1CCCC1)COCCOc1ccc(Br)cc1 (stereo not shown) | -27.4
